# In the supplement of paper PMC3334620:
# The full ranking holds about 33,000 sequences; the median of “E-score (-0.5 to 0.5)” is about -0.015, and the highest 2% start at about 0.3. For the sample, the highest values were picked, then their nearest neighbours and some sequences at random.
# Biological target: T1, Abf1 (UniProt P14164)
# T1 sequence: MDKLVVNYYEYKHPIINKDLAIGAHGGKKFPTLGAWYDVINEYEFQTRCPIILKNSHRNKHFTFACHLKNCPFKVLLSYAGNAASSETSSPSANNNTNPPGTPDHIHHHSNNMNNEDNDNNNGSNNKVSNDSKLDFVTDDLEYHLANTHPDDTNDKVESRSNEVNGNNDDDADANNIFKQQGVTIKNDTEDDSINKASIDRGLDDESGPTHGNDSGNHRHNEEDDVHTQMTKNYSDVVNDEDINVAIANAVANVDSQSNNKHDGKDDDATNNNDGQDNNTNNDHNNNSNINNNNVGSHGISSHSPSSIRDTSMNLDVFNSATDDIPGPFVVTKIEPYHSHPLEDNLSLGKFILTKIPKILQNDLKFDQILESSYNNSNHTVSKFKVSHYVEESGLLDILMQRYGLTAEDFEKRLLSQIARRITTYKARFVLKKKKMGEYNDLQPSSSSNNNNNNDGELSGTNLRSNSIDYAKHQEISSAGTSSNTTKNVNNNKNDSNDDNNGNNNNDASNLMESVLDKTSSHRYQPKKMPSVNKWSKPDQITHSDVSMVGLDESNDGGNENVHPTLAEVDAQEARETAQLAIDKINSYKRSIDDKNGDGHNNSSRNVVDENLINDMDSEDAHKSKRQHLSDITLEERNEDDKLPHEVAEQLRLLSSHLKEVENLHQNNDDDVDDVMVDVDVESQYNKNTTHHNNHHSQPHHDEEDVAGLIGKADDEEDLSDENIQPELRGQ
# Assay: PBM E-score (8-mer binding enrichment) (E-score (-0.5 to 0.5)); higher = stronger / more preferred TF binding
# Conditions: protein concentration: 200 nM; construct: GST-full length
# Description: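 Universal 'all 10-mer' protein binding microarrays (Agilent AMADID 015681) probed with GST-tagged S. cerevisiae TFs (full-length or DBD) made by in vitro transcription/translation (PURExpress), about 100-200 nM. Bound TF was detected with fluorescent anti-GST. Each ungapped 8-mer (which stands for itself and its reverse complement) is scored by the PBM enrichment score (E-score), a modified Wilcoxon-Mann-Whitney statistic from -0.5 to +0.5, computed with the Universal PBM Analysis Suite. Scale: above 0.35 generally sequence-specific binding.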
row,Sequence,PBM E-score
1,CCGCGAAC,0.00614
2,AATATCAC,0.441
3,CTAACGAC,0.263
4,CCTGGAAC,-0.0203
5,AAGTGATC,0.41
6,CATGAACC,-0.00224
7,ACTCCTAC,0.0623
8,CAGACTCA,-0.218
9,GAACGAGA,0.0551
10,GTGGACAC,-0.0874
11,TAACTCTA,-0.0858
12,TACGAAAA,0.297
13,CTTTTAGA,-0.028
14,CATCGTCG,0.231
15,ACGAAGGA,0.0584
16,CGGGCGGA,-0.157
17,AGTGGATA,0.0619
18,AGACCGAC,-0.00992
19,ATAATCCG,-0.0846
20,CTCGTGAC,0.344
21,ATCATGAT,0.416
22,GTGCCATA,-0.14

row,Sequence,PBM E-score
1,CTGACAAA,0.0266
2,ATCGTCGA,0.289
3,AGATATCC,0.232
4,GATTATCA,0.302
5,CTTTCGTA,0.376
6,TACGTTAA,0.132
7,AATACTAA,0.0807
8,ATTTAGCA,0.193
9,CAATATCA,0.283
10,CATTAGGC,0.0172
11,AATCTGCA,-0.185
12,GTGCACGA,0.187
13,TGGGATAA,-0.0897
14,GCGTGAGA,0.168
15,CCCCTGGA,-0.17
16,CGTGATCA,0.379
17,TCTTATCA,0.316
18,TCGAAAAA,0.157
19,AACGTGAG,0.0297
20,CATCATGC,0.128
21,CCACTCTC,-0.22
22,AAACGGTG,0.129

row,Sequence,PBM E-score
1,ACTCGTAA,0.173
2,AACAGAGC,-0.0439
3,AGAGTGAA,-0.0316
4,CGACGTGA,0.297
5,GCTCACGA,0.125
6,AAGCCACG,0.124
7,TAGTGTCA,0.117
8,CACACGGA,0.0992
9,CACGATCA,0.272
10,AACGATAT,0.385
11,AATCACGA,0.309
12,ATATCACC,0.438
13,AAGACCGG,-0.0657
14,GGGCTATA,-0.0762
15,GATATAAC,0.307
16,ACTTTGTA,0.0728
17,TATGGGCA,-0.0697
18,ATACGATG,0.261
19,GCTTGCGA,0.0664
20,AGACGGCG,0.306
21,AGCCGTCC,0.0251
22,AGTGAGCG,0.24

row,Sequence,PBM E-score
1,GATAGGAC,-0.123
2,ACACCGTA,0.0493
3,GTATAGGA,0.0694
4,GTGGACAA,0.133
5,AGGGTAAT,0.0413
6,TAACGAGA,0.295
7,ACGACCAG,0.301
8,AATGATTA,0.273
9,GCACGATA,0.355
10,CAAGGAAA,-0.198
11,GTGACGCA,0.103
12,AACACTTG,-0.0627
13,AAGATAAT,0.0926
14,AACGACGC,0.0599
15,ATCACGTA,0.218
16,ATTATTTA,0.254
17,ATTGACAC,-0.12
18,AGTTATCA,0.302
19,AACCGTCC,-0.0986
20,TATCACCA,0.364
21,ATAATCAA,0.0595
22,GGTATTTA,0.0301
